Among all 2,300 compounds or so, about 1,400 (61%) were called active. Roughly 29% stayed inconclusive and do not appear here. So high a share suggests a set chosen from earlier hits. The list shows a part of the results. A number with no mark means an inactive call. Calls come from the whole dose curve; as a rule, active = well fitted inhibition curve with a large enough effect; inconclusive = small, poorly fitted or top-dose-only effect, or effect the other way; inactive = no such curve, though single readings can be large or run the other way.
test: Confirmation screen for delayed death inhibitors of the malarial parasite plastid, 96 hour incubation; note: nearly all actives have a fitted effect of over 60% in size; settings: P. falciparum luciferase growth in erythrocytes; series mostly up to 28.7 µM; activity change, negative = inhibition: at the top concentration
How it was run: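 Erythrocytes infected with luciferase-expressing P. falciparum (2% hematocrit, 0.1% parasitemia final) in RPMI 1640 with 0.5% Albumax, exposed to compounds 96 h at 37 C, 5% CO2. Growth inhibition read as decreased luciferase luminescence.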
% is set by controls: 0 for no effect and ±100 for the full control effect; potency is the fitted concentration of half-maximal effect.

| SMILES | Potency | activity change, negative = inhibition |
| --- | --- | --- |
| COc1ccc2[nH]c3c(NCCN(C(C)C)C(C)C)ncnc3c2c1 | 3.98 µM (active) |  |
| COC(=O)C(NC(=O)c1ccccc1C)(Nc1ncc(S(=O)(=O)c2ccc([N+](=O)[O-])cc2)s1)C(F)(F)F (stereo unspecified) | 3.16 µM (active) |  |
| O=C1CSC(c2cccnc2)N1CCc1ccccn1 (stereo unspecified) |  | 3.07% |
| Clc1ccc2nnnc(-c3ccccc3)c2c1 | 3.55 µM (active) |  |
| CC(C)c1ccc2[nH]c(O)c(N=NC(=O)c3ccc(CSc4nncn4C)cc3)c2c1 | 2.24 µM (active) |  |
| COC(=O)Cc1ccc(NC(=O)C(c2ccccc2)c2ccccc2)cc1 | 10 µM (active) |  |
| CC(C)(C)c1cc(NC(=O)CCl)n(-c2ccccc2)n1 | 8.91 µM (active) |  |
| O=C(CCC1CCCCC1)NCCN1C2=NC[C@H](Cc3ccccc3)N2C[C@H]1Cc1ccc(O)cc1 | 6.31 µM (active) |  |
| O=C(NC1CCCCC1)C(c1ccncc1)N(Cc1ccccc1)C(=O)c1ccc(-c2ccccc2)[nH]1 (stereo unspecified) | 3.98 µM (active) |  |
| Cc1cc(C)n2nc(SCC(=O)N3CCN(c4ccc(F)cc4)CC3)nc2n1 | 12.6 µM (active) |  |
| O=S1(=O)C=C(Sc2nnc(-c3ccccc3)o2)c2ccccc21 | 14.1 µM (active) |  |
| COc1ccccc1N1CCN(C(=O)c2ccc3[nH]c4c(c3c2)CCCC4)CC1 | 11.2 µM (active) |  |
| C[C@@H](CN1C2=NC[C@H](Cc3ccc(O)cc3)N2C[C@H]1Cc1ccc(O)cc1)NC(=O)CCC1CCCCC1 | 5.62 µM (active) |  |
| Cc1nn(CCC(=O)NCc2ccc(N(C)C)cc2)c(=O)c2nn(-c3ccccc3)c(C)c12 | 8.91 µM (active) |  |
| C[C@@H]1CCC2[C@@H](C)[C@@H](O)O[C@@H]3O[C@@]4(C)CC[C@@H]1[C@@]23OO4 (stereo partly specified) | 0.0251 µM (active) |  |
| O=S(=O)(c1cnc[nH]1)N1CCN(C(c2ccc(F)cc2)c2ccc(F)cc2)CC1 | 11.2 µM (active) |  |
| COc1ccc(C2CC(=O)C3=C(C2)Nc2ccccc2NC3c2coc3ccccc3c2=O)cc1OC (stereo unspecified) | 1.12 µM (active) |  |
| Cc1nn(C(C)C(=O)Nc2ccccc2Cl)c(=O)c2nn(-c3ccccc3)c(C)c12 (stereo unspecified) | 10 µM (active) |  |
| Brc1c(CSc2nc3ccccc3s2)nc2ncccn12 | 6.31 µM (active) |  |
| CCNC(=O)NC(=O)C(C)OC(=O)c1oc2ccccc2c1CSC1CCCCC1 (stereo unspecified) |  | -18.8% |
| O=C(Nc1cccc([N+](=O)[O-])c1)c1ccc2nsnc2c1 |  | 3.84% |
| COc1ccccc1N(Cc1ccccc1)S(=O)(=O)c1cccc(C(=O)Nc2ccccn2)c1 | 7.08 µM (active) |  |
| CC(=O)/C(C#N)=C1\NC(=O)C(Cc2ccc(C)c(C)c2)S1 (stereo unspecified) | 11.2 µM (active) |  |
| O=C(NCc1ccccc1)C(c1cccnc1)N(C(=O)c1ccccn1)c1ccccc1F (stereo unspecified) |  | -26.2% |
| CC(C)NC(=O)NC(=O)COC(=O)c1ccccc1Oc1ccccc1 |  | -19.1% |
| CN1/C(=C\C(=O)CSc2cccc[n+]2[O-])C(C)(C)c2ccccc21 | 15.8 µM (active) |  |

From PubChem BioAssay AID504848 (National Center for Advancing Translational Sciences (NCATS), 2011)
